Screens from PubChem.
Pf growth 96h – inhibits malaria parasite growth, 96 h | P. falciparum luciferase reporter growth, 96 h | Potency, µM (top dose mostly 28.7 µM), for the others: at the highest dose activity change, negative = inhibition, usual class: inhibitors | 6.9% of 320,000 active | AID 504834; further: potency means the concentration at half of the fitted maximal effect; on the % scale 0 is the no-effect control and ±100 the full control effect
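Delayed-death screen, second-generation endpoint: infected erythrocytes, 2% hematocrit, 0.05% parasitemia final; 96 hours at 37 C, 5% CO2; luciferase detection reagent; luminescence decrease equals reduced growth.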
Pf growth 48h – inhibits P. falciparum growth in the first generation, 48 h | Potency, µM (highest dose often 28.7 µM), for inactives: at the highest dose activity change, negative = inhibition, hits mostly inhibitors | 5.9% of 310,000 active | P. falciparum luciferase growth in erythrocytes, 48 h; further: potency means the concentration at half of the fitted maximal effect; on the % scale 0 is the no-effect control and ±100 the full control effect
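First compound was added to culture medium, then infected red cells at 0.1% parasitemia and 2% hematocrit (final). After incubation at 37 C under 5% CO2, luciferase detection reagent was dispensed and light output recorded.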
CHX counter – affects cycloheximide protein synthesis inhibition readout, counter-screen; AID 2314; cell reporter, cycloheximide protein synthesis inhibition counterscreen; 12% of 300,000 active; max response, %; in the data active means max response mostly above about 13%, no sharp cut-off; inactive means mostly below about 14%; further: read at 38.3 µM for the half of the compounds with a filed dose; 0% is about no effect
Shiga inhibitor – inhibitors of Shiga toxin in Vero cells; 9.2% of 290,000 active; AID 2315; Vero cells, Shiga toxin protein synthesis inhibition reporter; inhibition, % at 38.7 µM; in the data active means inhibition mostly above about 28%, no sharp cut-off; inactive means mostly below about 43%; further: 0% is about no effect
AMA1 RON2 block – AMA1-RON2 (P. falciparum) interaction inhibition; AlphaScreen AMA1-biotinylated RON2 peptide binding; Potency, µM (highest dose often 58.2 µM), for inactives: top-dose activity change, negative = inhibition, actives largely listed as inhibitors; 0.2% of 360,000 active;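 further: potency means the concentration at half of the fitted maximal effect; 0% = vehicle wells and -100% = peptide control; nearly all actives have a fitted effect of over 45% in size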
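AMA1 (3D7) with his tag at 25 nM final met compounds first, then biotinylated RON2 peptide at 25 nM; detection used donor plus acceptor beads, 10 µg/mL apiece, read by AlphaScreen after 30 min at room temperature.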
HCV inhibitor – HCV inhibition | Potency, µM (highest dose often 41.8 µM), without a hit: top-dose activity change, negative = inhibition, usual class: inhibitors | Huh7.5.1 HCVcc-Cre infection, luciferase reporter, 44 h | AID 651820 | 3.4% of 340,000 active; further: potency means the concentration at half of the fitted maximal effect; on the % scale 0 is the no-effect control and ±100 the full control effect
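Whole-lifecycle infectious HCVcc-Cre system; cells 1,000/well, compound then virus (~0.5 moi) added 4 h after plating, 44 h culture. Luciferase read 15 sec following 15 min substrate incubation, room temp.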
Starred values were filed as active, the others as inactive; i = inactive; ? = inconclusive; · = not tested or not shown; ! = not active in a repeat; [ ] = another dose, or the depositor's remark. Most compounds without a hit are left out; they make up all but 21% or so of the library. Unless noted, the call rests on the fitted dose curve; in most records, active means well fitted curve in the direction sought with a large enough effect; inconclusive means small, poorly fitted or top-dose-only effect, or another doubt; inactive means no such curve, though single readings can be large; an effect the other way counts as inactive or inconclusive.

SMILES	Pf growth 96h	Pf growth 48h	CHX counter	Shiga inhibitor	AMA1 RON2 block	HCV inhibitor
CN(C)C(=O)Nc1ccccc1	-25.5%	20.1%	40.7*!	87.6*!	-2.8%	17.4%
O=C(O)[C@@H](O)c1ccccc1	·	·	-3.7	-24.0	-2.1%	20.3%
CCN(C[C@H]1N[C@@](CC)(C(=O)OC)[C@H]2C(=O)N(Cc3ccccc3)C(=O)[C@@H]12)S(=O)(=O)c1ccc(OC(F)(F)F)cc1	·	·	·	·	5.2%	-27.9%
COC(=O)c1cccc(NC(=O)Nc2ccc(Cl)cc2)c1	-41.2%	166.1%	28.3*	47.6*	4.8%	?
CCN(CC)CCCN=C(C)c1c(O)n(C2CCCCC2)c(=O)[nH]c1=O	6.57µM*	4.2%	5.1	-12.2	-0.4%	-1.8%
Cc1ccc2nc(-c3ccccn3)c(N)n2c1	·	·	·	·	80.4%	·
CCCCNC(=S)N1CCN(c2nc3ccccc3s2)CC1	?	0.3%	-2.2	-2.3	9.7%	?
c1ccc(-c2nnc(CSc3ccc4c(c3)OCCO4)o2)cc1	14.4%	-9.8%	18.9*	28.5*	-2.5%	-23.1%
CCC(C)(C)C1CCc2nc3ccccc3c(C(=O)OC(C)C(=O)Nc3c(C)n(C)n(-c4ccccc4)c3=O)c2C1 (configuration not stated)	10.4µM*	?	-0.8	-4.7	7.9%	?
COC(=O)c1ccc2nc(-c3ccc(C)cc3)c(Cc3cccc(Cl)c3)n2c1	·	·	·	·	-1.4%	·
O=C(NCCN1CCCCC1)c1ccc2c(c1)OCCO2	·	44.1%	13.6*	30.9	6.3%	5.8%
COc1ccc(-c2c(-c3cc(OC)c(OC)c(OC)c3)noc2C)cn1	?	-1.5%	6.5	18.9	1.5%	-18.9%
Cc1c(C(=O)C(=O)NCCCn2ccnc2)c2ccccc2n1C	32.6%	?	-3.6	-9.2	-0.5%	5.2%
Cc1ccc(C(=O)Nc2ccc3c(c2)ncn3C)cc1	2.8%	237.6%	25.8*	112.1*	1.5%	-20.8%
CN1CCC(OC(c2ccccc2)c2ccccc2)CC1	?	-16.6%	-1.9	-6.2	-6.0%	-27.0%
Cc1sc2nc(-c3ccc(Br)cc3)oc(=O)c2c1C	161.2%	0.0%	-2.7	-6.6	5.1%	23.4%
Cc1ccc(NC(=O)N(C)c2ccccc2)cc1	?	4.5%[0.00184 µM]	17.1*	48.0*	-3.1%	-11.2%
CC(=O)NC1[C@H](O)C[C@@](O)(C(=O)O)O[C@H]1[C@H](O)[C@H](O)CO (some centres not stated)	-7.1%	-3.0%	·	·	·	·
CCOC(=O)c1ccc(NC(=O)Nc2ccccn2)cc1	?	133.8%	24.1*	61.3*	8.1%	-12.4%
COc1ccc(-c2ccc3c(c2)S(=O)(=O)c2cccc(C(=O)NC[C@@H]4CCCO4)c2C3=O)cc1OC	?	13.1µM*	·	·	-20.0%	?
Cc1ccc(S(=O)(=O)/N=c2\ccc(Cl)cn2C(F)F)cc1	53.1%	30.3%	22.1	30.0	2.4%	12.9%
Cn1nc(C(=O)Nc2cccc(S(=O)(=O)N3CCCC3)c2)c2ccccc2c1=O	9.28µM*	8.28µM*	·	·	-10.2%	?
COc1ccc(CC(=O)N/N=C(/C)CC(=O)N(C)c2ccccc2)cc1	55.9%	13.1%	8.4	34.6	31.4%	11.9%
CSCC[C@H](N)C(=O)N[C@@H](CO)C(=O)N[C@@H](CCCN=C(N)N)C(=O)N1CCC[C@H]1C(=O)N[C@@H](C)C(=O)N[C@@H](CS)C(=O)N1CCC[C@H]1C(=O)N[C@@H](CC(N)=O)C(=O)N[C@@H](CC(=O)O)C(=O)N[C@@H](CCCCN)C(=O)N[C@@H](Cc1ccc(O)cc1)C(=O)N[C@@H](CCC(=O)O)C(=O)O	·	·	-6.3	-6.2	·	·
Fc1ccc(COc2cccc3cccnc23)cc1	51.0%	0.6%	40.6*	91.2*	17.3%	1.9%
SMILES	Pf growth 96h	Pf growth 48h	CHX counter	Shiga inhibitor	AMA1 RON2 block	HCV inhibitor
Cc1ccc(OCC(=O)Nc2ccon2)c([N+](=O)[O-])c1	104.7%	131.7%	41.8*	84.0*	-5.1%	-1.1%
O=C(O)C1CCN(S(=O)(=O)c2ccc(N3CCOCC3)c([N+](=O)[O-])c2)CC1	-0.4%	21.8%	7.7	-8.2	6.2%	7.4%
CC(=O)c1ccc(NC(=O)CCOc2cc(C)ccc2C)cc1	50.3%	28.5%	41.3*	115.1*	-15.4%	-14.9%
COc1cccc(CN2CCN(C(=O)CCc3nnc(C4CCCCC4)o3)CC2=O)c1	?	?	7.4	17.6	-0.2%	-5.3%
Cc1ccc(NC(=O)CNc2ccccc2N2CCCC2=O)cc1S(=O)(=O)N1CCCCC1	9.28µM*	10.4µM*	·	·	2.6%	?
CC(=O)NCCc1c[nH]c2ccc(O)cc12	·	·	·	·	1.1%	-5.0%
CC1=C(C(=O)Nc2ccc(F)cc2)C(c2cccc(C)c2)n2nc(CCCO)nc2N1 (configuration not stated)	6.57µM*	-3.3%	-4.8	-17.2	8.5%	1.9%
CCSc1nnc(Nc2ccc(C)cc2)s1	16.0%	55.7%	38.3*	124.0*	-9.7%	11.3%
O=C(/C=C/c1ccco1)Nc1nc(-c2ccc(F)c(F)c2)cs1	0.7%	?	18.3*	42.8	-3.8%	10µM*
CCc1nnc(NC(=O)C2Cc3ccccc3CN2S(=O)(=O)c2ccc(C)cc2)s1 (configuration not stated)	?	-19.4%	37.5*	59.3*	26.3%	-15.9%
O=C(CN1CCN(c2ccc(O)cc2)CC1)Nc1cc(S(=O)(=O)N2CCCC2)ccc1Cl	?	9.28µM*	17.5	23.5	11.8%	?
CCOc1ccc(OCC)c(-c2c(=O)n(OCc3ccccc3Br)c3ccccc3[n+]2[O-])c1	9.28µM*	?	7.8	-1.9	-5.7%	-1.3%
CCOC(=O)N/N=C1\CCc2ccccc21	66.1%	79.3%	37.9*	73.1*	-3.7%	19.1%
Cc1cc(C)c2c(N)c(C(=O)NCC3CCCCC3)sc2n1	·	3.8%	35.3*	130.0*	6.3%	-13.8%
CCOc1cccc(C(=O)N/N=C/c2ccoc2)c1	-42.7%	23.7%	23.9*	49.3*	37.4%	9.6%
O=C(c1noc2c1CCCC2)N1CCc2c([nH]c3ccccc23)C1c1ccccn1 (configuration not stated)	?	?	8.4*	18.7	11.1%	-24.0%
COC(=O)c1ccc(COc2cc([N+](=O)[O-])cc3cccnc23)o1	3.1%	19.9%	-3.4	14.8	0.1%	2.2%
CCc1nn(C(C)C(=O)NCc2ccc(Cl)cc2)c(=O)c2cc3occc3n12 (configuration not stated)	?	41.3%	12.3*	10.6	-4.4%	?
CC(C)COc1ccc(-c2nnn(CC(=O)N3CCCC3)n2)cc1	32.7%	?	22.7*	58.3*	-2.6%	?
Cc1noc(C(=O)Nc2cc(Cl)ccc2O)c1Cl	18.7%	5.22µM*	17.7	32.4	-8.8%	?
Cc1nc2sccn2c(=O)c1S(=O)(=O)N1CCN(c2ccccc2)CC1	14.1%	-8.5%	-2.9	-3.1	6.4%	22.1%
O=C(CSCc1ccc(Br)cc1)NC1CC1	-24.2%	?	22.7	26.5	5.3%	-7.2%
O=C(Nc1ccc(F)cc1F)c1cc(Cl)sc1Cl	11.0%	·	30.0*	85.9	-6.0%	2.3%
Cc1ccc(C(=O)OCC(=O)c2ccc(S(=O)(=O)N3CCCCC3)cc2)o1	2.1%	-10.0%	·	·	-8.8%	10.9%
CC(=O)NCCCC[C@H](NC(=O)OC(C)(C)C)C(=O)Nc1ccc2c(C(F)(F)F)cc(=O)oc2c1	·	·	-3.1	-4.0	·	·
